Our source for the Potency and outcome values is PubChem BioAssay (NCATS).

Experiment [1] is described as follows: OV-KATE Cancer Cell Toxicity qHTS against the NCATS CANVASS Library (AID 1347345). Also: potency is read from the fitted curve at half-maximal effect. In a few lines:
(§1)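 Cells were seeded at 1000 per well, allowed 4 h at 37 degrees C/5% CO2, then pin-treated with an 11-point compound series. After 72 h, viability was read as CellTiter-Glo luminescence following 15min at room temperature.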

Experiment [2] is described as follows: Panc-1005 Cancer Cell Toxicity qHTS against the NCATS CANVASS Library (AID 1347349). Also: nearly all actives have a fitted effect of over 60% in size. Also: potency is read from the fitted curve at half-maximal effect. An outline of the steps:
as §1
For orientation: Quantitative high-throughput screening tests each substance at several concentrations.

Experiment [3] can be described thus: HPAF-II 24hr Apoptosis Induction qHTS against the NCATS CANVASS Library (AID 1347356). An outline of the steps:
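HPAF-II cells (500/well) exposed to compounds in 11-point series for 24 h at 37 degrees C; caspase-3/7 activity read by Caspase-Glo luminescence after 15 min at room temperature. Doxorubicin titration as control.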

The nature of experiment [4]: qHTS for ATAD5 Agonist screened against the NCATS CANVASS Library (AID 1347367).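 Also: luciferase reporter driven by ATAD5 which rises upon DNA damage.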 An outline of the steps: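 HEK293T cells stably carrying an ATAD5-controlled luciferase reporter (2000 cells/well) attached for 5 hr, then received compounds in an 11-point series for 16hr at 37C. Luminescence was read after a 30 min room-temperature reagent step.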
Experiment [5] concerns the target Nuclear receptor subfamily 1 group I member 3 (Homo sapiens) (UniProt Q14994). As to the kind of experiment: qHTS for Constitutive Androstane Receptor (CAR) Agonist screened against the NCATS CANVASS Library (AID 1347373).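 Also: every well also contained 1.5 µM PK11195 alongside the test compound.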 An outline of the steps: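 HepG2 cells stably carrying hCAR and a CYP2B6-2.2kb luciferase reporter, treated 24hr at 37C with compounds plus 1.5uM PK11195; activation by ONE-Glo luminescence, viability by CellTiter-Fluor.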

Experiment [6] can be described thus: qHTS for activators of Nrf2/ARE signaling pathway screened against the NCATS CANVASS Library (AID 1347391). Also: nearly all actives have a fitted effect of over 60% in size. Also: potency is read from the fitted curve at half-maximal effect. An outline of the steps:
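ARE-bla HepG2 beta-lactamase reporter cells exposed to compounds for 16 h at 37C; CCF4 substrate 2 h, fluorescence at ex 405 nm, em 460/530 nm. Viability by CellTiter-Glo luminescence.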

Experiment [7] in a line: qHTS assay for small molecule disruptors of mitochondrial membrane potential screened against the NCATS CANVASS Library (AID 1347389). Also: series mostly up to about 46 µM; nearly all actives have a fitted effect of over 60% in size. In a few lines:
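HepG2 cells (2,000/well) plated overnight, then exposed to compounds in 11-point qHTS series for 1 h at 37C before 30 min Mito-MPS dye; depolarization read as fall in red aggregate (590 nm) to green monomer (535 nm) fluorescence.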

Experiment [8] in a line: G06 Cancer Cell Toxicity qHTS against the NCATS CANVASS Library (AID 1347368). Also: nearly all actives have a fitted effect of over 60% in size. Also: potency is read from the fitted curve at half-maximal effect. In a few lines: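 G06 dog glioma cells, 500 per well, exposed 72 hr at 37C, 5% CO2 to compounds in an 11-point series. Cytotoxicity read as ATP content by CellTiterGlo luminescence.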
Experiment [9] can be described thus: qHTS for Antimalaria activity screened against the NCATS CANVASS Library (AID 1347380). Also: nearly all actives have a fitted effect of over 40% in size. Also: potency is read from the fitted curve at half-maximal effect. An outline of the steps:
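Red blood cells infected with P. falciparum Dd2 (2.5% hematocrit final, 0.3% parasitemia) were exposed to compounds in an 11-point qHTS series for 72 hr at 37C under 5% O2 and 5% CO2. Lysis buffer with SYBR Green was then added for 18 hr, and fluorescence was read at 485/535 nm.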

Molecules are shown by their SMILES. Values without a mark were called inactive. Inconclusive results are not listed. Calls of active or inactive are those of the source. Calls follow the shape of the dose curve; as a rule, active = well fitted curve in the direction sought with a large enough effect; inconclusive = small, poorly fitted or top-dose-only effect, or another doubt; inactive = no such curve, though single readings can be large; an effect the other way counts as inactive or inconclusive.

Sequence of Nuclear receptor subfamily 1 group I member 3 (Homo sapiens) (Q14994 whole entry, looked up): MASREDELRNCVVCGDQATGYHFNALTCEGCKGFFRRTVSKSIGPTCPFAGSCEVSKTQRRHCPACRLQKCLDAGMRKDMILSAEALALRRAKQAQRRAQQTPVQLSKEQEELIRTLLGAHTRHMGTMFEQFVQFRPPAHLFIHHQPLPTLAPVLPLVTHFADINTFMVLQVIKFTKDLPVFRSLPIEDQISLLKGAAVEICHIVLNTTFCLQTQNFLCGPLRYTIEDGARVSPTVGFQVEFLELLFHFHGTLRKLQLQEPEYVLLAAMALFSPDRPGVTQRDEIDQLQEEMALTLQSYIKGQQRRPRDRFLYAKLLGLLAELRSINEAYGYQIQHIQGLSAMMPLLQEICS

As to `O=c1cc(-c2ccc(O)c(O[C@@H]3O[C@H](CO)[C@@H](O)[C@H](O)[C@H]3O)c2)oc2cc(O[C@@H]3O[C@H](CO)[C@@H](O)[C@H](O)[C@H]3O)cc(O)c12`, the Potency entry in experiment [1], in experiment [2], in experiment [4] and in experiment [6] was “inactive” throughout. Moreover, the call in experiment [3] and in experiment [5] was inactive.

Take `O=C(O)CC1OC(=O)c2c(O)cccc21` (centres undefined): the Potency result in experiment [1], in experiment [7] and in experiment [6] was “inactive” throughout. The call in [3] was inactive.

As for `C/C=C/c1cc(OC)c2c(c1)[C@@H](C)[C@H](c1ccc(O)c(OC)c1)O2`, the Potency entry in [1] and in experiment [7] was “inactive” in each case. Besides, the outcome in experiment [3] and in experiment [5] was inactive.

Take `CC(=O)O[C@@H]1C=C2C(=O)OC[C@]2(O)[C@@]2(C)CCCC(C)(C)[C@H]12`: the figures for the Potency in experiment [1] and in experiment [8] were 5.94 µM (active) and 10.5 µM (active), respectively. Besides, the call in [5] was inactive. In addition, the Potency entry in experiment [6] was “inactive”.

Regarding `C/C=C1/CC[C@@H]2c3[nH]c4ccccc4c3CCN2C1`, the Potency entry in experiment [1], in [8] and in experiment [7] was “inactive” throughout. Also, in [3], the call was inactive.

On to `C[C@@]12CCC[C@@](C)(C(=O)O)[C@H]1C[C@@H](O)[C@]13C[C@H]4C[C@H](O[C@@]4(C)C1)[C@@H]23`, for which the Potency entry in [1], in [4], in experiment [8], in experiment [7] and in experiment [6] was “inactive” throughout. Further, in experiment [3], the call was inactive.

Regarding `C=C[C@@]1(C)CC[C@@H]([C@H](C)C(=O)/C=C/C(C)C)O1`, the Potency result in experiment [1], in experiment [4], in [7] and in experiment [6] was “inactive” in each case. Moreover, the compound was called inactive in experiment [5].

Turning to `CC(C)(Br)[C@@H](Cl)C[C@H](Br)[C@](C)(Cl)/C=C/Br`, the Potency in experiment [1] was 23.6 µM (active); in experiment [8], 13.2 µM (active). In addition, the result in experiment [3] and in [5] was inactive. The Potency result in experiment [4] was “inactive”.

On to `O=C1c2c(O)cc(O)cc2O[C@@H](c2ccc(O)cc2)[C@@H]1c1c(O)cc(O)c2c(=O)cc(-c3ccc(O)c(O)c3)oc12`, for which the Potency entry in experiment [1], in experiment [4] and in experiment [6] was “inactive” throughout. In experiment [5], the compound was called inactive.

As for `O=C1C[C@@H](c2ccc(O)c(-c3c(O)cc(O)c4c3O[C@H](c3ccc(O)cc3)CC4=O)c2)Oc2cc(O)cc(O)c21`, the Potency result in experiment [1], in experiment [2], in experiment [4] and in [8] was “inactive” throughout. For the same compound, the outcome in [3] and in experiment [5] was inactive.

As to `C=C[C@]1(C)CC[C@@H]([C@H](C)C(=O)OCC)O1`, the Potency result in experiment [1] was “inactive”. Further, the compound was called inactive in experiment [5].

For the compound `CC(=O)[C@@H]1[C@@H](O)C[C@H]2[C@]3(C)CC[C@H]4C(C)(C)CCC[C@]4(CO)[C@H]3C[C@H]3OC(=O)[C@@H]1[C@@]32C`, the Potency entry in [1], in [2], in experiment [8] and in experiment [6] was “inactive” in each case. In addition, the compound was classed as inactive in experiment [3] and in [5].

Consider `C=C1C[C@@]23C=CC(=O)[C@@](C)(CCC(=O)Nc4c(O)ccc(C(=O)O)c4O)C2C[C@@H]1CC3O` (some centres undefined), for which the Potency entry in experiment [1], in experiment [8], in experiment [9], in experiment [7] and in [6] was “inactive” each time. Also, the compound was called inactive in experiment [3] and in experiment [5].

`Oc1ccc(C2c3c(O)cc(O)cc3[C@@H]3C(c4ccc(O)cc4)c4c(O)cc(O)cc4[C@H]23)cc1` (some centres undefined): the Potency entry in [1], in experiment [8] and in experiment [6] was “inactive” in each case. Moreover, the compound was classed as inactive in [3] and in experiment [5].

As to `Oc1ccc(/C=C2/c3cc(O)cc(O)c3C(c3ccc(O)cc3)[C@H]2c2cc(O)cc(O)c2)cc1` (some centres undefined), the Potency entry in [1], in experiment [4], in experiment [8], in experiment [7] and in experiment [6] was “inactive” in each case. The compound was called inactive in experiment [3].

On to `C=CC(=C)CC[C@]1(C)[C@H]2C[C@H](OC(=O)C(C)CC)C=C3[C@H](OC(C)=O)O[C@H](OC(C)=O)[C@@]32[C@H](OC)C[C@@H]1C` (some centres undefined), for which the Potency is 2.17 µM (active) in [1] and 6.05 µM (active) in experiment [8]. Besides, the Potency result in [6] is “inactive”.

Take `CN1CC[C@]2(c3cccc4c3N[C@@H]3N(C)CC[C@]43[C@@]34CCN(C)[C@@H]3Nc3ccccc34)c3ccccc3N[C@H]12`: the figures for the Potency in experiment [1], in experiment [8] and in experiment [9] were 14.9 µM (active), 3.72 µM (active) and 1.49 µM (active), respectively. The result in experiment [3] and in [5] was inactive. In addition, the Potency entry in experiment [7] and in [6] was “inactive” in each case.

As to `C/C(=C\[C@H](C)C(=O)CCCC1CC(=O)NC(=O)C1)[C@@H]1OC(=O)/C=C/CC/C=C/C[C@@H](O)[C@@H]1C`, the Potency entry in experiment [4] and in [6] was “inactive” in each case. Moreover, the Potency in experiment [8] is 1.05 µM (active). In [5], the compound was classed as inactive.

In the case of `CC1=CC2=C[C@H](C)C[C@@]23OC(=C(C)C3=O)CC(C)(C)/C=C/C1=O`, the Potency in experiment [2] was 0.943 µM (active); in [8], 0.833 µM (active); in [9] it was 2.36 µM (active); in [6] it was 74.1 nM (active). In addition, the compound was classed as inactive in experiment [3] and in [5]. Further, in experiment [4], the Potency result is “inactive”.

With `C=C(C)C(=O)O[C@H]1C[C@H](C)[C@@H](OC(C)=O)CC[C@@]2(C)O[C@@H]2[C@H]2OC(=O)C(COC(C)=O)=C12`, the values for the Potency in experiment [2] and in experiment [8] were 6.68 µM (active) and 2.64 µM (active), respectively. For the same compound, in experiment [5], the outcome was inactive.

For `CN1CC[C@]2(c3cccc4c3N[C@@H]3N(C)CC[C@]43[C@@]34CCN(C)[C@@H]3Nc3c([C@]56CCN(C)[C@H]5Nc5ccccc56)cccc34)c3ccccc3N[C@H]12`, the Potency in experiment [2] is 6.68 µM (active); in [8], 2.64 µM (active). For the same compound, the outcome in experiment [3] was inactive. In addition, the Potency result in experiment [4], in [7] and in [6] was “inactive” each time.

With `O=C(O)[C@@]12COC3(O)C1CCN1CC[C@H]3[C@@H]1c1c2[nH]c2ccccc12`, the Potency entry in [2], in experiment [4], in experiment [8], in [9] and in experiment [6] was “inactive” throughout. The result in [5] was inactive.

Consider `CN1C(=O)[C@]23SS[C@@]1(C)C(=O)N2[C@H]1Nc2ccccc2[C@]1(c1c[nH]c2ccccc12)[C@@H]3O`, for which the values for the Potency in [2], in experiment [8] and in [6] were 0.668 µM (active), 0.296 µM (active) and 1860 nM (active), respectively. Moreover, the call in experiment [5] was inactive.
